Screens: PubChem, several laboratories
An excerpt weighted towards active compounds, which were near 2.1% of everything screened.
SMARCA2 act: SMARCA2 (BRM) function activators, primary screen, cell-based, luminescence, high throughput | MG213 cells, MMTV-luciferase reporter, dexamethasone, overnight | actives 1% (n = 370,000) | activation, % at 9.1 µM; in the data active means activation above about 7.8%
ABCB6 inh 2: ABCB6 transporter inhibitors, primary screen, K562-ABCB6 cells, flow cytometry, MLPCN library | ATP-binding cassette sub-family B member 6 (Homo sapiens), Q9NP58 | actives 0.19% (n = 360,000) | fluorescence ratio to DMSO, % at 10 µM | K562-ABCB6 porphyrin accumulation, 1 h; hits give low values;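 active means fluorescence ratio to DMSO below 75%, the collection mean minus 3 SD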;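 further: signal is porphyrin accumulated inside mitochondria; lower ratio means ABCB6 inhibition with less porphyrin fluorescence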
bovine MsrA act: bovine MsrA enzyme activators, primary screen, biochemical, absorbance, HTS; Methionine sulfoxide reductase A (Bos taurus); purified bovine MsrA, absorbance read-out; activation, % at 10.6 µM; actives 0.3% (n = 360,000); in the data active means activation above about 7.5%
MsrA inh: bovine MsrA enzyme inhibitors, primary screen, biochemical, absorbance, HTS | inhibition, % at 15.5 µM | Methionine sulfoxide reductase A (Bos taurus) | actives 0.75% (n = 360,000) | purified bovine MsrA, absorbance read-out; in the data active means inhibition above about 4.5%
Large screens that a line does not name were inactive.

Cc1cccc(Cn2cc(CN3CC(N(C)CCCOC(=O)c4cc(C)cc(C)c4)CS3(=O)=O)nn2)c1 (centres undefined)	none (no result: ABCB6 inh 2, bovine MsrA act, MsrA inh)
COc1ccc(CN(CCN2CCOCC2)C(=O)c2cc(F)ccc2F)cc1OC	none (no result: ABCB6 inh 2, bovine MsrA act, MsrA inh)
O=[N+]([O-])c1ccc2[nH]c(=S)sc2c1	bovine MsrA act 9.6
CCCCCN(C(=O)CCC(=O)OCC(=O)Nc1ccc(C)cc1F)c1c(N)n(CCCC)c(=O)[nH]c1=O	none
CCOc1ccc(C(C(=O)NCC2CCCO2)N(Cc2ccccc2)C(=O)c2snc(C(N)=O)c2N)cc1 (centres undefined)	none
COc1ccc2c(c1)CCCN2C(=O)C1CCCN(S(=O)(=O)c2ccc(C)c(C)c2)C1 (centres undefined)	none (no result: ABCB6 inh 2, bovine MsrA act, MsrA inh)
COc1ccc(/C=N/NC(=O)c2ccc(COCC(F)(F)C(F)F)cc2)cc1	none
CCCCCC(=O)C(=O)c1ccc(O)cc1O	MsrA inh 4.6
Cc1c(N=Cc2nc3ccccc3n2C)c(=O)n(-c2ccccc2)n1C	MsrA inh 5.1
COc1cc(NC(=O)c2ccc(C)cc2)c(OC)cc1NC(=O)CN1CCCCC1	none
CC(=O)N1N=C(c2cccc(NS(C)(=O)=O)c2)CC1c1cccs1 (centres undefined)	SMARCA2 act 7.9
COC(=O)c1ccc(-c2ccc3c(c2)[C@]2(CCC[C@@H](O)[C@@H]2NC(=O)CCc2ccccc2)C(=O)N3Cc2ccccc2)cc1	none (no result: ABCB6 inh 2, bovine MsrA act, MsrA inh)
CC(=O)NC(CC(=O)NCCN1C(=O)S/C(=C\c2ccccc2)C1=O)c1ccccc1 (centres undefined)	MsrA inh 4.6
NC(=S)N/N=C1\CC(n2nnnc2-c2ccccc2Cl)C2COC1O2 (centres undefined)	SMARCA2 act 7.8
COc1ccccc1CN(C)C(=O)C1CCCN(c2nc3ccccc3o2)C1 (centres undefined)	none (no result: ABCB6 inh 2, bovine MsrA act, MsrA inh)
COc1cc(/C=N/Nc2nnc3c(n2)[nH]c2ccccc23)ccc1O	MsrA inh 4.6
CCC(C)[C@H](NC(=O)C1CC(=O)N(c2ccc(OC)cc2)C1)C(=O)NC1CCCC1 (some centres undefined)	SMARCA2 act 8.0
N/C(=N\OC(=O)Cc1ccc(Cl)cc1)c1ccccn1	none
CCOC(=O)c1sc(NC(=O)c2ccco2)nc1-c1ccccc1	SMARCA2 act 7.9
O=C(CSc1nnc(Cc2ccsc2)o1)c1ccccc1	SMARCA2 act 7.8
Cc1cc(N)n(-c2cc(C)c3ccccc3n2)n1	SMARCA2 act 7.9
CCOC(=O)c1nn(-c2ccc3c(c2)OCO3)cc1O	MsrA inh 5.9
Cc1[nH][nH]c(=O)c1C=Nc1ccc(C(F)(F)F)cc1	none
C[C@@H]1COc2cc(Br)ccc2S(=O)(=O)N1Cc1cn(CCC2OCCCO2)nn1	none (no result: ABCB6 inh 2, bovine MsrA act, MsrA inh)
O=C(c1ccc(S(=O)(=O)Nc2cccc(C(F)(F)F)c2)cc1)N1CCOCC1	none
COc1cccc2cc(-c3cc(=O)oc4ccc(OCC(C)=O)cc34)oc12	MsrA inh 9.5
O=C(N/N=C/c1ccccc1OCc1ccccc1)c1cccs1	SMARCA2 act 7.9
COc1ccc2c(c1)CN1CN(Cc3ccc(F)cc3)S(=O)(=O)CC21 (centres undefined)	none (no result: ABCB6 inh 2, bovine MsrA act, MsrA inh)
CC(C)c1ccc(C(=O)NC2=NCCS2)cc1	none
COc1ccc(/C=C/C(=O)C2C(=O)C=C(C)OC2=O)cc1O (centres undefined)	ABCB6 inh 2 68.0
Cc1cn([C@H]2C[C@H](O)[C@@H](/C=C/C(=O)NCc3ccc(N(C)C)cc3)O2)c(=O)[nH]c1=O	none
O=C(N/N=C\c1ccc(Oc2ccccc2)cc1)c1csnn1	none
CCCCCc1ccc(NC(=O)OCCCN2CCC3(CCC(c4ccccc4)CC3)C2=O)cc1 (centres undefined)	none (no result: ABCB6 inh 2, bovine MsrA act, MsrA inh)
C/C(=N\NC(=O)c1ccncc1)c1ccc(N(C)C)cc1	MsrA inh 4.7
CSc1nc2sc3c(c2c(=O)n1C)CCCC3	none
Cc1nn(-c2ccccc2)c(C)c1C(=O)NCCc1ccccc1	SMARCA2 act 8.0
O=C(Cn1cncn1)N/N=C/c1ccc(Cl)cc1	none
O=C(O)C(Cc1ccccc1)Nc1ccc([N+](=O)[O-])cc1[N+](=O)[O-] (centres undefined)	none
Cc1c(NC(C)c2ccccc2O)c(=O)n(-c2ccccc2)n1C (centres undefined)	ABCB6 inh 2 54.0
O=C(CSc1nnc(CCCN2C(=O)c3cccc4cccc(c34)C2=O)n1-c1ccccc1)N1CCCCC1	SMARCA2 act 8.1
CC(=NCCc1ccccc1)C1=C(O)CCC1=O	none
COc1ccc(-c2cc(NC=O)c3ncc(-c4ccc(C(C)=O)cc4)n3c2)cc1OC	SMARCA2 act 7.9
COCc1cc(C)nc(OCC(=O)N/N=C/c2ccc(-c3cc([N+](=O)[O-])ccc3C)o2)c1C#N	none
